Results filed as inconclusive are left out. Active and inactive are the calls of the source. Rule for the calls: active = hit-call score of the fitted dose curve at least 0.9, where 1 is the maximum; inconclusive = response in the unintended direction; inactive = score below 0.9.
Experiments:
[1] = molecular target: Serine/threonine-protein phosphatase PP1-alpha catalytic subunit (Homo sapiens) (UniProt P62136); test: NVS_ENZ_hPPP1CA: NovaScreen (NVS) Enzymatic Assay for human Protein Phosphatase 1 Aatalytic subunit Alpha (PPP1CA) (AID 2283200)
How it was run: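 Chemicals were first screened in duplicate at 25 uM, and those passing threshold (e.g. 30% inhibition) were run as concentration series to 50 uM. Cell-free recombinant protein, 1.33 h read, fluorescent substrate/product mobility-shift detection, normalised to DMSO.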

[2] = molecular target: human Protein Phosphatase, Mg2+/Mn2+ Dependent 1A (PPM1A), PPM1A (gene 5494) (UniProt P35813); test: NVS_ENZ_hPPM1A: NovaScreen (NVS) Enzymatic Assay for human Protein Phosphatase, Mg2+/Mn2+ Dependent 1A (PPM1A) (AID 2283198)
How it was run: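 Primary screen in duplicate at 25 uM, with actives then titrated to a maximum of 50 uM. Recombinant PPM1A dephosphorylation of fluorescent substrate measured at 1 h, with substrate and product separated by mobility shift; inhibition fitted against DMSO.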

[3] = molecular target: Tyrosine-protein phosphatase non-receptor type 13 (Homo sapiens) (UniProt Q12923); test: NVS_ENZ_hPTPN13: NovaScreen (NVS) Enzymatic Assay for human Protein Tyrosine Phosphatase Non-receptor Type 13 (PTPN13) (AID 2283205)
How it was run: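 Screened first at a single 25 uM in duplicate; compounds passing the threshold (e.g. 30% inhibition) were rerun in concentration series, top 50 uM. Recombinant enzyme, fluorescent substrate, mobility-shift separation, 0.5 h read. Data fitted as inhibition relative to DMSO.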

[4] = molecular target: human Matrix Metalloproteinase-7 (MMP7), MMP7 (gene 4316) (UniProt P09237); test: NVS_ENZ_hMMP7: NovaScreen (NVS) Enzymatic Assay for human Matrix Metalloproteinase-7 (MMP7) (AID 2283183)
How it was run: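 Compounds first tested at 25 uM in duplicate, then at up to 50 uM in concentration series if active. Protease activity measured by fluorescence intensity 1 h after dosing, with fitting relative to DMSO.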

[5] = molecular target: human Mitogen- and Stress-activated Protein Kinase-1 (Msk1), RPS6KA5 (gene 9252) (UniProt O75582); test: NVS_ENZ_hMsk1: NovaScreen (NVS) Enzymatic Assay for human Mitogen- and Stress-activated Protein Kinase-1 (Msk1) (AID 2283187)
How it was run: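 Chemicals first run in duplicate at 25 uM, with actives followed up in singleton concentration series to 50 uM maximum. Enzyme activity came from substrate/product mobility-shift separation with fluorescence detection after 1 h incubation of the recombinant protein.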

[6] = molecular target: cAMP-dependent protein kinase catalytic subunit alpha (Homo sapiens) (UniProt P17612); test: NVS_ENZ_hPKA: NovaScreen (NVS) Enzymatic Assay for human Protein Kinase A (PKA) (AID 2283192)
How it was run: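 Cell-free kinase activity read by fluorescence after mobility-shift separation of substrate and product, 1 h post-dosing. Single-concentration duplicate screen (25 uM) preceded singleton concentration series (top 50 uM); loss of signal versus DMSO.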

[7] = molecular target: human Phosphodiesterase 5 (PDE5), PDE5A (gene 8654) (UniProt O76074); test: NVS_ENZ_hPDE5: NovaScreen (NVS) Enzymatic Assay for human Phosphodiesterase 5 (PDE5) (AID 2283194)
How it was run: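 Screening began in duplicate at 25 uM, with actives taken into concentration-response. Enzyme activity of recombinant PDE5 toward its substrate was measured at 1 h by fluorescence mobility-shift detection, relative to DMSO controls.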

[8] = molecular target: human Phosphoinositide 3-kinase alpha (PI3Ka), PIK3CA (gene 5290) (UniProt P42336); test: NVS_ENZ_hPI3Ka: NovaScreen (NVS) Enzymatic Assay for human Phosphoinositide 3-kinase alpha (PI3Ka) (AID 2283196)
How it was run: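 Chemicals were first screened at 25 uM in duplicate, then hits were run as concentration series up to 50 uM. Enzyme activity was measured by fluorescence after mobility-shift separation, with loss of signal relative to DMSO taken as activity.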

[9] = molecular target: Tyrosine-protein phosphatase non-receptor type 11 (Homo sapiens) (UniProt Q06124); test: NVS_ENZ_hPTPN11: NovaScreen (NVS) Enzymatic Assay for human Protein Tyrosine Phosphatase Non-receptor Type 11 (PTPN11) (AID 2283202)
How it was run: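 Compounds first tested in duplicate at 25 uM; those reaching ~30% inhibition rerun in singleton concentration-response, top 50 uM. Phosphatase activity measured after 0.5 h by fluorescence with mobility-shift separation, relative to DMSO.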

[10] = molecular target: Tyrosine-protein phosphatase non-receptor type 12 (Homo sapiens) (UniProt Q05209); test: NVS_ENZ_hPTPN12: NovaScreen (NVS) Enzymatic Assay for human Protein Tyrosine Phosphatase Non-receptor Type 12 (PTPN12) (AID 2283204)
How it was run: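 Single-concentration duplicates (25 uM) preceded singleton concentration-response up to 50 uM for chemicals passing threshold. Cell-free recombinant PTPN12 activity was read 1.33 h after dosing via fluorescence after mobility-shift separation; loss of signal versus DMSO.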

[11] = molecular target: human Protein Tyrosine Phosphatase Non-receptor Type 4 (PTPN4), PTPN4 (gene 5775) (UniProt P29074); test: NVS_ENZ_hPTPN4: NovaScreen (NVS) Enzymatic Assay for human Protein Tyrosine Phosphatase Non-receptor Type 4 (PTPN4) (AID 2283208)
How it was run: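 Screened in duplicate at 25 uM, with hits then titrated to a top concentration of 50 uM. Recombinant Sf9-derived PTPN4 turnover was read by fluorescence with electrophoretic separation, 1.33 h after compound addition. DMSO served as baseline.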

[12] = molecular target: human Protein Tyrosine Phosphatase Receptor Type B (PTPRB), PTPRB (gene 5787) (UniProt P23467); test: NVS_ENZ_hPTPRB: NovaScreen (NVS) Enzymatic Assay for human Protein Tyrosine Phosphatase Receptor Type B (PTPRB) (AID 2283211)
How it was run: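 Recombinant human PTPRB with a fluorescent substrate, product separated by electrophoretic mobility shift; read 1 h after dosing. Primary screen in duplicate at 25 uM; actives then retested in concentration series; loss of signal versus DMSO.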

[13] = molecular target: human Phosphodiesterase 4A1 (PDE4A1), PDE4A (gene 5141) (UniProt P27815); test: NVS_ENZ_hPDE4A1: NovaScreen (NVS) Enzymatic Assay for human Phosphodiesterase 4A1 (PDE4A1) (AID 2283191)
How it was run: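 Fluorescent substrate turnover by recombinant PDE4A1 read after 1 h by mobility-shift separation. Primary duplicate screen at 25 uM; hits retested in concentration series with a 50 uM maximum, relative to DMSO.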

[14] = molecular target: human Protein Tyrosine Phosphatase Non-receptor Type 9 (PTPN9), PTPN9 (gene 5780) (UniProt P43378); test: NVS_ENZ_hPTPN9: NovaScreen (NVS) Enzymatic Assay for human Protein Tyrosine Phosphatase Non-receptor Type 9 (PTPN9) (AID 2283209)
How it was run: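 Sf9-expressed enzyme in a cell-free assay, fluorescence read 1.33 h after dosing with mobility-shift separation of substrate and product. Tested at 25 uM in duplicate, then up to 50 uM; signal loss versus DMSO.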

[15] = molecular target: human Phosphodiesterase 10 (PDE10), PDE10A (gene 10846) (UniProt Q9Y233); test: NVS_ENZ_hPDE10: NovaScreen (NVS) Enzymatic Assay for human Phosphodiesterase 10 (PDE10) (AID 2283195)
How it was run: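 Fluorescence readout after mobility-shift separation of substrate and product, 1 h reaction with recombinant human enzyme. Single-concentration duplicates at 25 uM, then concentration-response up to 50 uM for chemicals reaching threshold; DMSO baseline.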

[16] = molecular target: human Matrix Metalloproteinase-9 (MMP9), MMP9 (gene 4318) (UniProt P14780); test: NVS_ENZ_hMMP9: NovaScreen (NVS) Enzymatic Assay for human Matrix Metalloproteinase-9 (MMP9) (AID 2283190);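 note: cell-free recombinant MMP9 protease activity read by fluorescent substrate signal; active means inhibition seen as loss of fluorescence signal versus DMSO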
How it was run: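 Inhibition was scored as loss of fluorescence signal against DMSO controls. The recombinant protease was exposed to chemicals for 1 hour before reading; initial testing used 25 uM in duplicate.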

[17] = molecular target: human Matrix Metalloproteinase-2 (MMP2), MMP2 (gene 4313) (UniProt P08253); test: NVS_ENZ_hMMP2: NovaScreen (NVS) Enzymatic Assay for human Matrix Metalloproteinase-2 (MMP2) (AID 2283184)
How it was run: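 Compounds first screened in duplicate at a single 25 uM, with actives followed up in concentration series. Recombinant human MMP2 cleaves a fluorogenic substrate; fluorescence taken at 1 h, inhibition fitted relative to DMSO.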

[18] = molecular target: human Matrix Metalloproteinase-3 (MMP3), MMP3 (gene 4314) (UniProt P08254); test: NVS_ENZ_hMMP3: NovaScreen (NVS) Enzymatic Assay for human Matrix Metalloproteinase-3 (MMP3) (AID 2283185)
How it was run: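 Fluorescent substrate turnover by recombinant MMP3 read after 1 h, signal loss scored against DMSO. Compounds first run in duplicate at 25 uM single dose, then actives confirmed by concentration series.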

[19] = molecular target: human Protein Tyrosine Phosphatase Non-receptor Type 1 (PTPN1), PTPN1 (gene 5770) (UniProt P18031); test: NVS_ENZ_hPTPN1: NovaScreen (NVS) Enzymatic Assay for human Protein Tyrosine Phosphatase Non-receptor Type 1 (PTPN1) (AID 2283201)
How it was run: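 Chemicals were first tested in duplicate at 25 uM, and those passing threshold went on to singleton concentration series topping at 50 uM. Recombinant enzyme, specific substrate, product separated by mobility shift, fluorescence read at 1.33 h; activity loss relative to DMSO.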

[20] = molecular target: Tyrosine-protein phosphatase non-receptor type 14 (Homo sapiens) (UniProt Q15678); test: NVS_ENZ_hPTPN14: NovaScreen (NVS) Enzymatic Assay for human Protein Tyrosine Phosphatase Non-receptor Type 14 (PTPN14) (AID 2283206)
How it was run: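 Fluorescent substrate turnover by recombinant human PTPN14 was measured 0.5 h after compound addition, with substrate and product separated by mobility shift. Single-point screening at 25 uM, then concentration-response up to 50 uM for chemicals meeting threshold (e.g., 30% inhibition).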

Chain of Tyrosine-protein phosphatase non-receptor type 12 (Homo sapiens) (Q05209 whole entry, looked up): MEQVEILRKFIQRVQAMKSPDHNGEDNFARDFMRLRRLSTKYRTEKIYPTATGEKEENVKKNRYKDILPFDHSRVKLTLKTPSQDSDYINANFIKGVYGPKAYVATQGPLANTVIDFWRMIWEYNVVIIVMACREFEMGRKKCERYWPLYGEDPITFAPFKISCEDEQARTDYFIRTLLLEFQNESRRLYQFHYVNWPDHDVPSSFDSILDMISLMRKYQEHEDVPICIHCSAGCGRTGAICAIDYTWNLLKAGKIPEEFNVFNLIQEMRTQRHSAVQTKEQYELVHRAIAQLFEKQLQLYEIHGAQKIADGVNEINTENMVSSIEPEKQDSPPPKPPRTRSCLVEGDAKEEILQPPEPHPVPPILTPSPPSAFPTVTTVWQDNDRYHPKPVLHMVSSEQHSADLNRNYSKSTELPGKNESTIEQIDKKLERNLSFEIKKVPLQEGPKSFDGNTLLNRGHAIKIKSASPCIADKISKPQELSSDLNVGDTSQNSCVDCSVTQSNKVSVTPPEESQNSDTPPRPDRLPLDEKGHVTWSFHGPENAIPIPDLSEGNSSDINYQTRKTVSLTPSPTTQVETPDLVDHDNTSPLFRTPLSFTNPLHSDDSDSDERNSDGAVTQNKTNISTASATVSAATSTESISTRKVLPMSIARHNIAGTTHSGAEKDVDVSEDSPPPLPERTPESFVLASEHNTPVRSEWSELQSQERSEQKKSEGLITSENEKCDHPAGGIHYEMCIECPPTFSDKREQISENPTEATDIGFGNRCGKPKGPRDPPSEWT
Chain of human Phosphodiesterase 4A1 (PDE4A1), PDE4A (gene 5141) (P27815 whole entry, looked up): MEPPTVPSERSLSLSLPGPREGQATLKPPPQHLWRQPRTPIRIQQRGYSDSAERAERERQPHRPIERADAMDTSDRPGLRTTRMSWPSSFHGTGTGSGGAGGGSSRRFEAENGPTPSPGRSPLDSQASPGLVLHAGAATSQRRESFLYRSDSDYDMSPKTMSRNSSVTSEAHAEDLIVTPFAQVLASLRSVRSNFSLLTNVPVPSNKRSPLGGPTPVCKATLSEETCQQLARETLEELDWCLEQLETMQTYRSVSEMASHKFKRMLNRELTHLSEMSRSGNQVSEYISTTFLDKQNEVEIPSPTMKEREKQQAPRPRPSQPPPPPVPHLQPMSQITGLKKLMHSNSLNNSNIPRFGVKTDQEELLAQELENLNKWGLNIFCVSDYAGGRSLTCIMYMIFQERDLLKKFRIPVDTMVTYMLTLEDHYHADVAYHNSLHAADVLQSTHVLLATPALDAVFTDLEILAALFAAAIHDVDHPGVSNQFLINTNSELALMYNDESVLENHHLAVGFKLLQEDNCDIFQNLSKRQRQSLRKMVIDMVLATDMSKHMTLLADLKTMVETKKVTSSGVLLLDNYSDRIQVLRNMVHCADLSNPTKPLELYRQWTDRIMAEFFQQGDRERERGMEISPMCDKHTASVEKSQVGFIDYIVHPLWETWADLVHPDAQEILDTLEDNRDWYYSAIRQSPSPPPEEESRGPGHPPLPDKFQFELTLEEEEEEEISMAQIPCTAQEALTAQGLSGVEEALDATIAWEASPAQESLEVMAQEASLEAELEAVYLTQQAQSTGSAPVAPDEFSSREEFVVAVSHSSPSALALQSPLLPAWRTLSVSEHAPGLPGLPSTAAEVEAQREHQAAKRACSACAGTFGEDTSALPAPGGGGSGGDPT
Chain of Serine/threonine-protein phosphatase PP1-alpha catalytic subunit (Homo sapiens) (P62136 whole entry, looked up): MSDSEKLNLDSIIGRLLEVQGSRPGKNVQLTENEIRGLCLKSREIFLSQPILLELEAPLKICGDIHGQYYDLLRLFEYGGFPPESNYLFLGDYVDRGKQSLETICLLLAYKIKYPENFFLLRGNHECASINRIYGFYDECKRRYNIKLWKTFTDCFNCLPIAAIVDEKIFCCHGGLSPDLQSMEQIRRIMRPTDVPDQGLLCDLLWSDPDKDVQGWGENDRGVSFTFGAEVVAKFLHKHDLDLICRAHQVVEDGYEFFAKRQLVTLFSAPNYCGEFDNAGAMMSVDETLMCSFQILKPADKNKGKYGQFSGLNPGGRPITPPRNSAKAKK
Chain of Tyrosine-protein phosphatase non-receptor type 11 (Homo sapiens) (Q06124 whole entry, looked up): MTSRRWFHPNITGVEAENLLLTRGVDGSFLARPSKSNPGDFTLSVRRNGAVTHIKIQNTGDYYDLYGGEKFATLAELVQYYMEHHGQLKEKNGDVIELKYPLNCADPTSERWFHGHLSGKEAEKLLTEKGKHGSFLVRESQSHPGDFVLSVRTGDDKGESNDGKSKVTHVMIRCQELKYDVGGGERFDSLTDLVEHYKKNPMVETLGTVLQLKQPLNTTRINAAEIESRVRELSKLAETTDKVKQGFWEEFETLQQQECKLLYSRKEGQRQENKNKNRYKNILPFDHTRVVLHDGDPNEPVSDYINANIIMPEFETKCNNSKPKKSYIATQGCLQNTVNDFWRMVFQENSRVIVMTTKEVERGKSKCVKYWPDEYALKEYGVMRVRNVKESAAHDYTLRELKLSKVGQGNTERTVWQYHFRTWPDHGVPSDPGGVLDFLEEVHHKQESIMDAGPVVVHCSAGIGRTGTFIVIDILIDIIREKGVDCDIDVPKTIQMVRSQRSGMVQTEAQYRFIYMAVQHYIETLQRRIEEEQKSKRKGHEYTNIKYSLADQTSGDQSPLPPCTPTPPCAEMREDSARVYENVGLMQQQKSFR
Chain of human Matrix Metalloproteinase-2 (MMP2), MMP2 (gene 4313) (P08253 whole entry, looked up): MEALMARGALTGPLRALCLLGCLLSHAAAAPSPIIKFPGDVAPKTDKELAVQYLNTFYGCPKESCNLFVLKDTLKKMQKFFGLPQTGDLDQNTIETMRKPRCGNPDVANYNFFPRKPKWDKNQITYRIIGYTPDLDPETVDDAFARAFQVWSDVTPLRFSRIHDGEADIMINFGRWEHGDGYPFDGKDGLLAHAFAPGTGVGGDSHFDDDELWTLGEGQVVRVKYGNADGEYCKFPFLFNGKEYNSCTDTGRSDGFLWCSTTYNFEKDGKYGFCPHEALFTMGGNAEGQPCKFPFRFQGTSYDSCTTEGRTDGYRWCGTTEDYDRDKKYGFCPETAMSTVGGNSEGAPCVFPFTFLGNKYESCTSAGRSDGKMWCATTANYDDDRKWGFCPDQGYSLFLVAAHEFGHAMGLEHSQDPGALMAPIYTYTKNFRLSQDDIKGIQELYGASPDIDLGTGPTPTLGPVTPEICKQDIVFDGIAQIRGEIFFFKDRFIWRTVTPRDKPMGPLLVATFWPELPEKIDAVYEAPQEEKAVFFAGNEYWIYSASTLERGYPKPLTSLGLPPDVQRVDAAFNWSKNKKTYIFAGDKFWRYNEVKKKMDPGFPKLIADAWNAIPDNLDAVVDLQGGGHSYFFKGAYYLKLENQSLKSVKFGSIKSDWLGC
Chain of human Matrix Metalloproteinase-7 (MMP7), MMP7 (gene 4316) (P09237 whole entry, looked up): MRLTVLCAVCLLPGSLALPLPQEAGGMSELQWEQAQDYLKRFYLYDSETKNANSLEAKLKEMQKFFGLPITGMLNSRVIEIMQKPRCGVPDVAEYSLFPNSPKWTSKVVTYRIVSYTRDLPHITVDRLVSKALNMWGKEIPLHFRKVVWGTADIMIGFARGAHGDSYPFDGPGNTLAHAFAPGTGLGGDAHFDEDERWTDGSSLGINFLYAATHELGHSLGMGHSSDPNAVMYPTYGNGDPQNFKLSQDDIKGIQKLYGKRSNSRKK
Chain of human Protein Phosphatase, Mg2+/Mn2+ Dependent 1A (PPM1A), PPM1A (gene 5494) (P35813 whole entry, looked up): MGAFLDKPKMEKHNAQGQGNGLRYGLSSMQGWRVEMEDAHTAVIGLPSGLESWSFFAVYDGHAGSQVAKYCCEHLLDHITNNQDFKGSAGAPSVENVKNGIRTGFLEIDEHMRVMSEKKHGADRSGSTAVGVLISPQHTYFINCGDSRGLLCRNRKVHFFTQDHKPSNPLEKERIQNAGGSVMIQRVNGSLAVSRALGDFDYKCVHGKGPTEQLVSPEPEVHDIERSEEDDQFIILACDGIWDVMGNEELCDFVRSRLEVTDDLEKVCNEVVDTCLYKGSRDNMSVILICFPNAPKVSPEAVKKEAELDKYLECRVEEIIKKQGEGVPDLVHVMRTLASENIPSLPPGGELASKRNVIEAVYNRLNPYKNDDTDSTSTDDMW
Chain of human Protein Tyrosine Phosphatase Non-receptor Type 9 (PTPN9), PTPN9 (gene 5780) (P43378 whole entry, looked up): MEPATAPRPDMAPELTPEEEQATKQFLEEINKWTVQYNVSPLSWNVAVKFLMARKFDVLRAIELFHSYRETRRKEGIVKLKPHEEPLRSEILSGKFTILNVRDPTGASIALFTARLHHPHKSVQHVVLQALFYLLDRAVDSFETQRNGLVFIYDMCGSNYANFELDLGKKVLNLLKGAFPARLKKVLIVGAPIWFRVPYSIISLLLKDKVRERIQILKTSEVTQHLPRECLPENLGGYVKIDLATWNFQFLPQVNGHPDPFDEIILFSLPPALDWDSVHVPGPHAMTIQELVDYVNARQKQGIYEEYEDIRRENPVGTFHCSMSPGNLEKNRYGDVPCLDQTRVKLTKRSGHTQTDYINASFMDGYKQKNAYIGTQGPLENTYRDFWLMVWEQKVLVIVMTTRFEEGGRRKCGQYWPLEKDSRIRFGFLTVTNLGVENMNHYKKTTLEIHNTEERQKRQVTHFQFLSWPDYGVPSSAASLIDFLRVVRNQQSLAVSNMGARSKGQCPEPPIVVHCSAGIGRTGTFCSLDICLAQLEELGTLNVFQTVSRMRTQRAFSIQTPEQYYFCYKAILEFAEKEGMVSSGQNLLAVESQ
Chain of human Matrix Metalloproteinase-3 (MMP3), MMP3 (gene 4314) (P08254 whole entry, looked up): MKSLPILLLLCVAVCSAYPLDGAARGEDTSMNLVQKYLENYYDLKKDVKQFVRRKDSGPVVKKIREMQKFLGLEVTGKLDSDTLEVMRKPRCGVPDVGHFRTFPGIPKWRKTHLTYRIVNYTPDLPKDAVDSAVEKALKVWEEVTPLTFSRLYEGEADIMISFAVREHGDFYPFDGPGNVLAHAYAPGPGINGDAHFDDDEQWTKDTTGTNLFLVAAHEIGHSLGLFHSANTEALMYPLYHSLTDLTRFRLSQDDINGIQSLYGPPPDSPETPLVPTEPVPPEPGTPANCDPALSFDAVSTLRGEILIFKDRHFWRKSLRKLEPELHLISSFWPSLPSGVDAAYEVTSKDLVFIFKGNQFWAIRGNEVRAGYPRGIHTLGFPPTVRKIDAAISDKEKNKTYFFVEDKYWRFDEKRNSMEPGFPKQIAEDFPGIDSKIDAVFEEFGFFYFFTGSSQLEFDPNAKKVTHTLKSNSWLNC

In the case of c1ccc(C(O[C@@H]2CCCN(CCc3ccc4c(c3)OCO4)C2)c2ccccc2)cc1, the outcome [1] is reported as “inactive”.
CCCCCCCCN(C)C was tested, and the outcome [2] was “inactive” and the outcome [1] was “inactive”.
For CC(C)CCCCCCOC(=O)C1CCCCC1C(=O)OCCCCCCC(C)C (stereo not drawn), the outcome [1] was “inactive”.
In the case of OC(CCl)CCl, the outcome [3] is reported as “inactive”.
In the case of Cc1ccc(S(=O)(=O)NC(=O)NN2CCCCCC2)cc1, the outcome [4] is reported as “inactive”.
For CCCCCCCC/C=C\CCCCCCCC(=O)OC[C@@H](O)[C@H]1OC[C@H](O)[C@H]1O, the outcome [5] was “inactive”, the outcome [6] was “inactive” and the outcome [7] was “inactive”. For the same molecule, the outcome [8] was “inactive”, the outcome [9] was “inactive” and the outcome [10] was “inactive”. The outcome [11] was “inactive” and the outcome [12] was “inactive”.
For O=C(O)c1ccc2c(c1)nc(C(=O)NC1CCN(C3CC3)CC1)n2Cc1cc(-c2ccc(Cl)s2)on1, the outcome [13] was “inactive”, the AC50 [7] was 3.95 µM (active) and the AC50 [3] was 257 nM (active). For the same molecule, the outcome [14] was “inactive”.
With C[C@@H](Oc1ccc(CNC(=O)c2cccnc2Oc2ccc3c(c2)OCO3)c(F)c1)C(=O)O the AC50 [13] was 799 nM (active), the AC50 [15] was 7.95 µM (active) and the outcome [2] was “inactive”.
In the case of CCCCN1C(=O)[C@@H]([C@H](O)C2CCCCC2)NC(=O)C12CCN(Cc1ccc(Oc3ccc(C(=O)O)cc3)cc1)CC2, the outcome [16] is reported as “inactive”.
For c1ccc2cc3ccccc3cc2c1, the outcome [3] was “inactive”.
With O=S(=O)(O)c1ccc(N=Nc2c(O)ccc3cc(S(=O)(=O)O)ccc23)cc1 the AC50 [17] was 4.96 µM (active) and the AC50 [18] was 19.4 µM (active).
For OC[C@H]1O[C@@](CO)(O[C@H]2O[C@H](CO)[C@@H](O)[C@H](O)[C@H]2O)[C@@H](O)[C@@H]1O, the outcome [17] was “inactive”.
For NC(=O)N1c2ccccc2C=Cc2ccccc21, the outcome [7] was “inactive”.
With COCc1nnc(-c2ccc[n+]([O-])c2)n1-c1c(Cl)c(Cl)cc2[nH]c(=O)c(=O)[nH]c12 the AC50 [17] was 7.26 µM (active) and the outcome [7] was “inactive”.
O=C1CN(N=Cc2ccc([N+](=O)[O-])o2)C(=O)N1 was tested, and the outcome [9] was “inactive”.
With O=C(NO)C1(NS(=O)(=O)c2ccc(Oc3ccc(F)cc3)cc2)CCOCC1 the AC50 [4] was 14.7 µM (active), the AC50 [18] was 1.92 µM (active) and the AC50 [16] was 9.16 nM (active). The outcome [6] was “inactive”, the AC50 [7] was 10.4 µM (active) and the outcome [2] was “inactive”. The outcome [19] was “inactive” and the outcome [11] was “inactive”.
With CCCCCCCCCC the outcome [10] was “inactive”.
CC(C)C(=O)Nc1ccc([N+](=O)[O-])c(C(F)(F)F)c1 was tested, and the outcome [4] was “inactive” and the AC50 [17] was 12.7 µM (active).
With Cc1ncc([C@@H](CCCCCCc2ccc3c(n2)NCCC3)CC(=O)O)cn1 the outcome [5] was “inactive”, the outcome [13] was “inactive” and the outcome [7] was “inactive”. The AC50 [15] was 18.2 µM (active), the outcome [8] was “inactive” and the outcome [9] was “inactive”. For the same molecule, the outcome [10] was “inactive”, the outcome [20] was “inactive” and the outcome [14] was “inactive”. For the same molecule, the AC50 [12] was 18.6 µM (active).
For CC(=O)c1ccccc1, the AC50 [17] was 26.7 µM (active).
C[C@]12C=CC(=O)C=C1CC[C@H]1[C@@H]3C[C@@H](O)[C@](O)(C(=O)CO)[C@@]3(C)C[C@H](O)[C@@]12F was tested, and the outcome [1] was “inactive”.

Reference: PubChem BioAssay (EPA / NIEHS)
